# Results filed as inconclusive are left out. Where a call stands in place of a potency, no number is given. The source made the active and inactive calls. The call rests on the fitted dose curve; in most records, active means well fitted inhibition curve with a large enough effect; inconclusive means small, poorly fitted or top-dose-only effect; inactive means no such curve, though single readings can be large or run the other way.
# Experiment: P-glycoprotein substrates identified in KB-3-1 adenocarcinoma cell line, qHTS therapeutic library screen (AID 1346986); further: nearly all actives have a fitted effect of over 60% in size;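 further: potency is for cytotoxicity meaning loss of cell viability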
# Conditions: KB-3-1 parental cells viability, CellTiter-Glo, 72 h; series mostly up to 44.5 µM
# Method in brief: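 Viability read by CellTiter-Glo after 72 h compound exposure in dose-response of KB-3-1 and KB-8-5-11 (P-gp-high) cells. Hits needed AC50 < 10 uM, >50% maximum response and curve class -1.1 to -2.4. Cherry-picks retested ± tariquidar, including pcDNA/MDR-19 HEK-293 pair.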
# Potency means the concentration at half of the fitted maximal effect.
row,SMILES,Potency
1,CC(C)C[C@@H](N)C(=O)N[C@H]1C(=O)N[C@@H](CC(N)=O)C(=O)N[C@H]2C(=O)N[C@H]3C(=O)N[C@H](C(=O)N[C@H](C(=O)O)c4cc(O)cc(O)c4-c4cc3ccc4O)[C@H](O)c3ccc(c(Cl)c3)Oc3cc2cc(c3O[C@@H]2O[C@H](CO)[C@@H](O)[C@H](O)[C@H]2O[C@H]2C[C@](C)(N)[C@H](O)[C@H](C)O2)Oc2ccc(cc2Cl)[C@H]1O,inactive
2,Cc1cccc(N2CCN(C(=O)c3cc(S(=O)(=O)N(C)C)ccc3N3CCCC3)CC2)c1C,inactive
3,CN1c2c(nc(N)[nH]c2=O)NC[C@@H]1CNc1ccc(C(=O)N[C@@H](CCC(=O)O)C(=O)O)cc1,inactive
4,CC(=O)O[C@@H]1CC2C(/C=C(\C)C(=O)[C@@]3(O)C[C@@H](C)[C@H](OC(=O)c4ccccc4)C3/C=C/1C)C2(C)C (stereo partly drawn),inactive
5,CC(=O)O[C@@H]1C2=C(O)C(=O)[C@](C)(OC(C)=O)C(=O)C2=CO[C@@]12O[C@@H](C)CC[C@H]2OC(C)=O,inactive
6,COc1cc(O)c2c(c1)/C=C/C[C@H](O)[C@H](O)C(=O)/C=C\C[C@H](C)OC2=O,6.51 µM (active)
7,CN1CCc2cc3c(cc2C(=O)Cc2cc4c(cc2C1)OCO4)OCO3,inactive
8,Cc1cn2cc(C(=O)N(C)CCO)cc(NC3CCOc4cccc(C)c43)c2n1 (stereo not drawn),inactive
9,COc1ccc(C2=NC(c3ccc(Cl)cc3)C(c3ccc(Cl)cc3)N2C(=O)N2CCNC(=O)C2)c(OC(C)C)c1 (stereo not drawn),inactive
10,CN(CC1COCCO1)S(=O)(=O)Nc1ccc2ccc3ncc(-c4cnn(C)c4)cc3c(=O)c2c1 (stereo not drawn),11.6 µM (active)
11,CCNC(=O)C#Cc1ccc2c(C(=Nc3ccc(CN(C)C)cc3)c3ccccc3)c(O)[nH]c2c1,0.0517 µM (active)
12,Cn1ncc(Cl)c1-c1cc(C(=O)N[C@H](CN)Cc2ccc(F)c(F)c2)oc1Cl,11.6 µM (active)
13,CCC(C)C1NC(=O)C(Cc2ccccc2)NC(=O)C(CCCCCC(=O)C(O)CO)NC(=O)C2CCCCN2C1=O (stereo not drawn),inactive
14,C=C1C(=O)OC2/C=C(\CO)CC/C=C(\C=O)C(O)C(OC(=O)C(C)CC)C12 (stereo not drawn),inactive
15,C=C[C@]1(C)C[C@H](O)[C@H]2C(=C)C(=O)O[C@@H]2[C@H]1C(=C)CO,inactive
16,C=C1C(=O)O[C@@H]2/C=C(\CO)CC/C=C(\CO)[C@H](OC(C)=O)C(OC(=O)C(C)CC)C12 (stereo partly drawn),inactive
17,CCN1CCC[C@@H]1CNC(=O)c1ccc2c(c1)NC(=O)c1cccc(C)c1S2,inactive
18,COCCCNC(=O)c1ccc(Cn2c(=O)c3ccccc3n(Cc3ccc(C(C)C)cc3)c2=O)cc1,inactive
19,CC1=CC2/C=C(\C)CCC(O)C/C=C/C(=O)OC23C(=O)NC(CC(C)C)C3C1C (stereo not drawn),inactive
20,CC(C)S(=O)(=O)c1ccc2nccc(Nc3ccc4scnc4c3)c2c1,inactive
21,C=C1CCC2[C@](C)(CCC[C@@]2(C)C=O)[C@H]1CC/C(C)=C/CO (stereo partly drawn),inactive
22,C/C(=N\N=C(N)N)c1cc(NC(=O)CCCCCCCCC(=O)Nc2cc(/C(C)=N/N=C(N)N)cc(/C(C)=N/N=C(N)N)c2)cc(/C(C)=N/N=C(N)N)c1,14.6 µM (active)
23,COc1ccc(S(=O)(=O)N2CCC[C@H]2C(=O)Nc2cc(C)cc(C)c2)cc1,inactive

# — PubChem BioAssay (NCATS)
